The whole screen tested about 5,500 compounds, of which about 2,000 (36%) were called active. Not shown: some 18% with an inconclusive outcome. Rule as the data show it: active = normalized growth mostly below about 0.91 (no sharp cut-off); inconclusive = no clear call, values can overlap the other calls; inactive = mostly above about 0.92. The list shows a part of the results.
Experiment: chemical genetic growth profiling, strain panel (AID 1159580);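 also: tested at 20 µM; growth read once vehicle control cultures reached saturation at 30 °C; 1 = growth at the plate median or of vehicle wells; lower values mean less growth of the strain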
Settings: growth OD

Measured: normalized growth

O=C(OC1Cc2c(O)cc(O)cc2OC1c1cc(O)c(O)c(O)c1-c1c(C2Oc3cc(O)cc(O)c3CC2OC(=O)c2cc(O)c(O)c(O)c2)cc(O)c(O)c1O)c1cc(O)c(O)c(O)c1 (centres undefined)
active: S. cerevisiae deletion strains, locus YAL021C, strain ccr4, stronger effect = lower value 0.833 | S. cerevisiae deletion strains, locus YDR069C, strain doa4, stronger effect = lower value 0.797 | S. cerevisiae deletion strains, locus YDR137W, strain rgp1, stronger effect = lower value 0.833 | S. cerevisiae deletion strains, locus YER015W, strain faa2, stronger effect = lower value 0.926 | S. cerevisiae deletion strains, locus YHR027C, strain rpn1, stronger effect = lower value 0.849 | S. cerevisiae deletion strains, locus YLR262C, strain YPT6 (second series), stronger effect = lower value 0.766 | S. cerevisiae deletion strains, locus YLR357W, strain rsc2, stronger effect = lower value 0.807 | S. cerevisiae deletion strains, locus YMR058W, strain fet3, stronger effect = lower value 0.338 | S. cerevisiae deletion strains, locus YMR231W, strain pep5, stronger effect = lower value 0.762 | S. cerevisiae deletion strains, locus YNL209W, strain ssb2, stronger effect = lower value 0.735 | S. cerevisiae deletion strains, locus YOR106W, strain vam3, stronger effect = lower value 0.648 | S. cerevisiae deletion strains, locus YPL051W, strain arl3, stronger effect = lower value 0.82
inactive: S. cerevisiae deletion strains, locus YAL026C, strain drs2, stronger effect = lower value 0.982 | S. cerevisiae deletion strains, locus YAL030W, strain snc1, stronger effect = lower value 0.998 | S. cerevisiae deletion strains, locus YBL061C, strain skt5, stronger effect = lower value 0.982 | S. cerevisiae deletion strains, locus YBR009C, strain hhf1, stronger effect = lower value 0.995 | S. cerevisiae deletion strains, locus YBR021W, strain FUR4, stronger effect = lower value 0.988 | S. cerevisiae deletion strains, locus YBR023C, strain chs3, stronger effect = lower value 0.941 | S. cerevisiae deletion strains, locus YBR171W, strain sec66, stronger effect = lower value 1.01 | S. cerevisiae deletion strains, locus YBR229C, strain ROT2, stronger effect = lower value 1 | S. cerevisiae deletion strains, locus YBR231C, strain swc5, stronger effect = lower value 0.929 | S. cerevisiae deletion strains, locus YBR279W, strain paf1, stronger effect = lower value 0.989 | S. cerevisiae deletion strains, locus YCL011C, strain gbp2, stronger effect = lower value 1.01 | S. cerevisiae deletion strains, locus YCL016C, strain dcc1, stronger effect = lower value 1.01 | S. cerevisiae deletion strains, locus YCL029C, strain bik1, stronger effect = lower value 0.981 | S. cerevisiae deletion strains, locus YCL061C, strain MRC1, stronger effect = lower value 1.01 | S. cerevisiae deletion strains, locus YCL069W, strain vba3, stronger effect = lower value 1.02 | S. cerevisiae deletion strains, locus YCR088W, strain abp1, stronger effect = lower value 1.02 | S. cerevisiae deletion strains, locus YDL005C, strain med2, stronger effect = lower value 1.02 | S. cerevisiae deletion strains, locus YDL035C, strain GPR1, stronger effect = lower value 1.04 | S. cerevisiae deletion strains, locus YDL040C, strain nat1, stronger effect = lower value 1.03 | S. cerevisiae deletion strains, locus YDL074C, strain BRE1, stronger effect = lower value 0.969 | S. cerevisiae deletion strains, locus YDL101C, strain DUN1, stronger effect = lower value 1 | S. cerevisiae deletion strains, locus YDL185W, strain tfp1, stronger effect = lower value 0.988 | S. cerevisiae deletion strains, locus YDL192W, strain arf1, stronger effect = lower value 0.985 | S. cerevisiae deletion strains, locus YDR001C, strain nth1, stronger effect = lower value 1.02 | S. cerevisiae deletion strains, locus YDR101C, strain arx1, stronger effect = lower value 0.998 | S. cerevisiae deletion strains, locus YDR150W, strain NUM1, stronger effect = lower value 1 | S. cerevisiae deletion strains, locus YDR159W, strain sac3, stronger effect = lower value 1.11 | S. cerevisiae deletion strains, locus YDR162C, strain NBP2, stronger effect = lower value 1.02 | S. cerevisiae deletion strains, locus YDR195W, strain ref2 1.07 | S. cerevisiae deletion strains, locus YDR297W, strain sur2, stronger effect = lower value 0.992 | S. cerevisiae deletion strains, locus YDR318W, strain mcm21, stronger effect = lower value 0.995 | S. cerevisiae deletion strains, locus YDR334W, strain swr1, stronger effect = lower value 0.977 | S. cerevisiae deletion strains, locus YDR335W, strain msn5, stronger effect = lower value 1 | S. cerevisiae deletion strains, locus YDR388W, stronger effect = lower value 0.99 | S. cerevisiae deletion strains, locus YDR392W, strain spt3, stronger effect = lower value 1.02 | S. cerevisiae deletion strains, locus YDR502C, strain sam2, stronger effect = lower value 0.985 | S. cerevisiae deletion strains, locus YEL003W, strain gim4, stronger effect = lower value 0.989 | S. cerevisiae deletion strains, locus YEL037C, strain rad23, stronger effect = lower value 0.993 | S. cerevisiae deletion strains, locus YEL061C, strain CIN8 (second series), stronger effect = lower value 1.01 | S. cerevisiae deletion strains, locus YEL061C, strain CIN8, stronger effect = lower value 1.01 | S. cerevisiae deletion strains, locus YER016W, strain bim1, stronger effect = lower value 1.01 | S. cerevisiae deletion strains, locus YER110C, stronger effect = lower value 0.994 | S. cerevisiae deletion strains, locus YER111C, strain swi4, stronger effect = lower value 0.973 | S. cerevisiae deletion strains, locus YER155C, strain BEM2 (second series), stronger effect = lower value 0.994 | S. cerevisiae deletion strains, locus YER155C, strain BEM2, stronger effect = lower value 0.977 | S. cerevisiae deletion strains, locus YER167W, strain BCK2, stronger effect = lower value 1 | S. cerevisiae deletion strains, locus YFR010W, strain ubp6, stronger effect = lower value 0.934 | S. cerevisiae deletion strains, locus YGL078C, strain dbp3, stronger effect = lower value 0.987 | S. cerevisiae deletion strains, locus YGL086W, strain mad1, stronger effect = lower value 1 | S. cerevisiae deletion strains, locus YGL167C, strain pmr1, stronger effect = lower value 1 | S. cerevisiae deletion strains, locus YGL173C, strain kem1, stronger effect = lower value 0.981 | S. cerevisiae deletion strains, locus YGL227W, strain vid30, stronger effect = lower value 1.05 | S. cerevisiae deletion strains, locus YGL240W, strain doc1, stronger effect = lower value 1.04 | S. cerevisiae deletion strains, locus YGL248W, strain PDE1, stronger effect = lower value 1 | S. cerevisiae deletion strains, locus YGL253W, strain hxk2, stronger effect = lower value 0.994 | S. cerevisiae deletion strains, locus YGR078C, strain PAC10, stronger effect = lower value 0.983 | S. cerevisiae deletion strains, locus YGR135W, strain pre9, stronger effect = lower value 0.989 | S. cerevisiae deletion strains, locus YGR252W, strain gcn5, stronger effect = lower value 1.01 | S. cerevisiae deletion strains, locus YHR013C, strain ard1, stronger effect = lower value 0.852 | S. cerevisiae deletion strains, locus YHR030C, strain SLT2, stronger effect = lower value 0.998 | S. cerevisiae deletion strains, locus YHR079C, strain IRE1 (second series), stronger effect = lower value 0.987 | S. cerevisiae deletion strains, locus YHR094C, strain hxt1, stronger effect = lower value 0.989 | S. cerevisiae deletion strains, locus YHR129C, strain ARP1, stronger effect = lower value 0.983 | S. cerevisiae deletion strains, locus YHR142W, strain chs7, stronger effect = lower value 0.95 | S. cerevisiae deletion strains, locus YHR200W, strain rpn10, stronger effect = lower value 1 | S. cerevisiae deletion strains, locus YIL066C, strain RNR3, stronger effect = lower value 1.03 | S. cerevisiae deletion strains, locus YIL073C, strain SPO22, stronger effect = lower value 1.1 | S. cerevisiae deletion strains, locus YIL125W, strain kgd1, stronger effect = lower value 0.973 | S. cerevisiae deletion strains, locus YIR030C, strain dcg1, stronger effect = lower value 0.995 | S. cerevisiae deletion strains, locus YJL092W, strain hpr5, stronger effect = lower value 1.03 | S. cerevisiae deletion strains, locus YJL095W, strain BCK1 (second series), stronger effect = lower value 0.987 | S. cerevisiae deletion strains, locus YJL095W, strain BCK1, stronger effect = lower value 0.976 | S. cerevisiae deletion strains, locus YJL115W, strain asf1, stronger effect = lower value 1.02 | S. cerevisiae deletion strains, locus YJL129C, strain trk1, stronger effect = lower value 1.04 | S. cerevisiae deletion strains, locus YJL134W, strain LCB3, stronger effect = lower value 1.02 | S. cerevisiae deletion strains, locus YJL154C, strain vps35, stronger effect = lower value 1.01 | S. cerevisiae deletion strains, locus YJL164C, strain tpk1, stronger effect = lower value 0.937 | S. cerevisiae deletion strains, locus YJL166W, strain qcr8, stronger effect = lower value 0.989 | S. cerevisiae deletion strains, locus YJL168C, strain set2, stronger effect = lower value 0.981 | S. cerevisiae deletion strains, locus YJL187C, strain SWE1 (second series), stronger effect = lower value 1.01 | S. cerevisiae deletion strains, locus YJR043C, strain POL32, stronger effect = lower value 1.06 | S. cerevisiae deletion strains, locus YKL009W, strain mrt4, stronger effect = lower value 0.953 | S. cerevisiae deletion strains, locus YKL068W, stronger effect = lower value 1 | S. cerevisiae deletion strains, locus YKL085W, strain MDH1 (second series), stronger effect = lower value 0.991 | S. cerevisiae deletion strains, locus YKL085W, strain MDH1, stronger effect = lower value 0.991 | S. cerevisiae deletion strains, locus YKL160W, strain elf1, stronger effect = lower value 1 | S. cerevisiae deletion strains, locus YKL190W, strain CNB1, stronger effect = lower value 1 | S. cerevisiae deletion strains, locus YKR001C, strain vps1, stronger effect = lower value 0.961 | S. cerevisiae deletion strains, locus YKR026C, strain gcn3, stronger effect = lower value 1.02 | S. cerevisiae deletion strains, locus YKR091W, strain srl3, stronger effect = lower value 1.02 | S. cerevisiae deletion strains, locus YLL001W, strain dnm1, stronger effect = lower value 1.02 | S. cerevisiae deletion strains, locus YLL026W, stronger effect = lower value 1.02 | S. cerevisiae deletion strains, locus YLL041C, strain sdh2, stronger effect = lower value 1 | S. cerevisiae deletion strains, locus YLR027C, strain aat2, stronger effect = lower value 1.01 | S. cerevisiae deletion strains, locus YLR039C, strain RIC1, stronger effect = lower value 1.04 | S. cerevisiae deletion strains, locus YLR058C, strain SHM2, stronger effect = lower value 1.01 | S. cerevisiae deletion strains, locus YLR102C, strain apc9, stronger effect = lower value 0.988 | S. cerevisiae deletion strains, locus YLR221C, strain rsa3, stronger effect = lower value 0.995 | S. cerevisiae deletion strains, locus YLR258W, strain gsy2, stronger effect = lower value 0.993 | S. cerevisiae deletion strains, locus YLR262C, strain YPT6, stronger effect = lower value 0.99 | S. cerevisiae deletion strains, locus YLR268W, strain sec22, stronger effect = lower value 0.993 | S. cerevisiae deletion strains, locus YLR320W, strain mms22, stronger effect = lower value 0.981 | S. cerevisiae deletion strains, locus YLR330W, strain CHS5, stronger effect = lower value 0.993 | S. cerevisiae deletion strains, locus YLR342W, strain FKS1 (second series), stronger effect = lower value 1.1 | S. cerevisiae deletion strains, locus YLR342W, strain FKS1, stronger effect = lower value 0.98 | S. cerevisiae deletion strains, locus YLR370C, strain arc18, stronger effect = lower value 1.01 | S. cerevisiae deletion strains, locus YLR371W, strain rom2, stronger effect = lower value 0.979 | S. cerevisiae deletion strains, locus YLR384C, strain iki3, stronger effect = lower value 1 | S. cerevisiae deletion strains, locus YLR418C, strain cdc73, stronger effect = lower value 0.931 | S. cerevisiae deletion strains, locus YML016C, strain PPZ1, stronger effect = lower value 1.03 | S. cerevisiae deletion strains, locus YML032C, strain rad52, stronger effect = lower value 0.99 | S. cerevisiae deletion strains, locus YML120C, strain ndi1, stronger effect = lower value 1 | S. cerevisiae deletion strains, locus YML124C, strain tub3, stronger effect = lower value 0.992 | S. cerevisiae deletion strains, locus YMR078C, strain ctf18, stronger effect = lower value 0.981 | S. cerevisiae deletion strains, locus YMR125W, strain sto1, stronger effect = lower value 1.04 | S. cerevisiae deletion strains, locus YMR129W, stronger effect = lower value 1.02 | S. cerevisiae deletion strains, locus YMR205C, strain PFK2, stronger effect = lower value 0.974 | S. cerevisiae deletion strains, locus YMR223W, strain ubp8, stronger effect = lower value 0.995 | S. cerevisiae deletion strains, locus YMR307W, strain GAS1, stronger effect = lower value 1.08 | S. cerevisiae deletion strains, locus YNL067W, strain RPL9B, stronger effect = lower value 0.984 | S. cerevisiae deletion strains, locus YNL071W, strain lat1, stronger effect = lower value 1.02 | S. cerevisiae deletion strains, locus YNL153C, strain GIM3, stronger effect = lower value 1 | S. cerevisiae deletion strains, locus YNL233W, strain BNI4, stronger effect = lower value 0.964 | S. cerevisiae deletion strains, locus YNL248C, strain rpa49, stronger effect = lower value 1.01 | S. cerevisiae deletion strains, locus YNL250W, strain rad50, stronger effect = lower value 0.968 | S. cerevisiae deletion strains, locus YNL271C, strain bni1, stronger effect = lower value 0.964 | S. cerevisiae deletion strains, locus YNL298W, strain CLA4, stronger effect = lower value 0.979 | S. cerevisiae deletion strains, locus YNL307C, strain MCK1, stronger effect = lower value 0.979 | S. cerevisiae deletion strains, locus YNL322C, strain KRE1 (second series), stronger effect = lower value 1.05 | S. cerevisiae deletion strains, locus YNL322C, strain KRE1, stronger effect = lower value 0.998 | S. cerevisiae deletion strains, locus YNR049C, strain mso1, stronger effect = lower value 1.02 | S. cerevisiae deletion strains, locus YNR052C, strain pop2, stronger effect = lower value 0.969 | S. cerevisiae deletion strains, locus YOL006C, strain TOP1, stronger effect = lower value 0.885 | S. cerevisiae deletion strains, locus YOL012C, strain htz1 1.2 | S. cerevisiae deletion strains, locus YOL147C, strain pex11, stronger effect = lower value 0.987 | S. cerevisiae deletion strains, locus YOR001W, strain rrp6, stronger effect = lower value 0.997 | S. cerevisiae deletion strains, locus YOR061W, strain CKA2, stronger effect = lower value 1.03 | S. cerevisiae deletion strains, locus YOR069W, strain VPS5, stronger effect = lower value 1.02 | S. cerevisiae deletion strains, locus YOR070C, strain gyp1, stronger effect = lower value 0.975 | S. cerevisiae deletion strains, locus YOR080W, strain dia2, stronger effect = lower value 1.02 | S. cerevisiae deletion strains, locus YOR083W, strain WHI5, stronger effect = lower value 0.976 | S. cerevisiae deletion strains, locus YOR136W, strain idh2, stronger effect = lower value 0.972 | S. cerevisiae deletion strains, locus YOR144C, strain elg1, stronger effect = lower value 0.999 | S. cerevisiae deletion strains, locus YOR184W, strain ser1, stronger effect = lower value 0.982 | S. cerevisiae deletion strains, locus YOR265W, strain rbl2, stronger effect = lower value 0.984 | S. cerevisiae deletion strains, locus YOR270C, strain vph1, stronger effect = lower value 0.835 | S. cerevisiae deletion strains, locus YOR290C, strain snf2, stronger effect = lower value 0.985 | S. cerevisiae deletion strains, locus YOR316C, strain cot1, stronger effect = lower value 1 | S. cerevisiae deletion strains, locus YPL078C, strain atp4, stronger effect = lower value 1.01 | S. cerevisiae deletion strains, locus YPL106C, strain sse1, stronger effect = lower value 0.893 | S. cerevisiae deletion strains, locus YPL240C, strain hsp82, stronger effect = lower value 1.02 | S. cerevisiae deletion strains, locus YPR119W, strain clb2, stronger effect = lower value 0.999 | S. cerevisiae deletion strains, locus YPR141C, strain kar3, stronger effect = lower value 0.964 | S. cerevisiae deletion strains, locus YPR163C, strain tif3, stronger effect = lower value 0.987 | S. cerevisiae deletion strains, locus YPR167C, strain met16, stronger effect = lower value 0.986 | S. cerevisiae deletion strains, strain wtn01, stronger effect = lower value 0.994 | S. cerevisiae strains, strain wild type, stronger effect = lower value 1.01
